Results on 19 compounds are retold here after PubChem BioAssay.

The nature of test [1]: antimalarial activity against Dd2 strain (AID 2302;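 active = growth inhibition above 50% at the single 2 µM test dose, taken to imply half-maximal potency below 2 µM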;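 note: 0% = DMSO untreated growth and 100% = chloroquine plus artemisinin killed control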). The conditions noted are these: P. falciparum Dd2 in RBCs, LDH growth readout, 72 h; at 2 µM; stronger effect = higher value.
A short description of test [2]: HepG2 cytotoxicity, primary screen, cytotoxicity control for P. falciparum antimalarial project, cell-based, ATP luminescence (AID 2303;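 active = inhibition above 50%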;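 note: 0% = DMSO wells and 100% = digitonin-killed cells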). The following applies: HepG2 viability, 24-48 h, at 10 µM, stronger effect = higher value.
The target of test [3] is L-lactate dehydrogenase (Plasmodium falciparum (isolate CDC / Honduras)) (UniProt Q27743). Nature of the test: PfLDH activity inhibition – cell lysate, 3D7 strain, counter-screen for P. falciparum growth inhibition project (AID 2304).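 Note: 0% = vehicle and 100% = reference inhibitor.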 The conditions noted are these: P. falciparum 3D7 crude extract, LDH APAD/NBT absorbance; at 2 µM; stronger effect = higher value.
Test [4] in a line: inhibition of 3D7 malaria parasite growth – strain 3D7 (AID 2306).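 Note: 0% = DMSO wells and 100% = chloroquine plus artemisinin control wells.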 The following applies: P. falciparum 3D7 erythrocytic growth, LDH absorbance, 72 h; at 2 µM; stronger effect = higher value.
Test [5] concerns the target Calcium-dependent protein kinase 1 (Plasmodium falciparum (isolate 3D7)) (UniProt P62344). Description: PfCDPK1 kinase inhibitors, biochemical, TCAMS library (AID 1159585; cut-off not given, nearly all actives have IC50 up to about 0.98 µM;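 note: inhibitors leave more ATP so luminescence rises with inhibition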). The following applies: recombinant PfCDPK1, Kinase-Glo ATP depletion luminescence.
Test [6] has as its target Plasmodium falciparum protein kinase 6 (PK6, PF3D7_1337100) (UniProt Q8IDW1). Description: PfPK6 kinase inhibitors, biochemical, TCAMS library (AID 1159586). The following applies: recombinant PfPK6, Kinase-Glo ATP depletion luminescence. On the technique in general: Kinase-Glo reads ATP consumption through a luciferase reaction.
Test [7] has as its target Protein kinase 7 (PK7), Plasmodium falciparum 3D7 (PF3D7_0213400) (UniProt Q7YTF7). Description: inhibition of Plasmodium PK7 catalytic activity – biochemical, TCAMS antimalarial set, Kinase-Glo luminescence (AID 1159587). The following applies: recombinant PfPK7, Kinase-Glo ATP depletion luminescence.
The target in test [8] is Calcium-dependent protein kinase 4 (Plasmodium falciparum (isolate 3D7)) (UniProt Q8IBS5). Description: PfCDPK4 kinase inhibitors, biochemical, TCAMS library (AID 1159588; cut-off not given, nearly all actives have IC50 up to about 0.91 µM). The conditions noted are these: recombinant PfCDPK4, Kinase-Glo ATP depletion luminescence.

Unmarked numbers belong to inactive results. For some assays here: Measured potencies and affinities stand elsewhere. Activity calls are given as the source filed them. Unless noted, the rule behind the calls is not given here.

Sequence of Plasmodium falciparum protein kinase 6 (PK6, PF3D7_1337100) (Q8IDW1 1-305): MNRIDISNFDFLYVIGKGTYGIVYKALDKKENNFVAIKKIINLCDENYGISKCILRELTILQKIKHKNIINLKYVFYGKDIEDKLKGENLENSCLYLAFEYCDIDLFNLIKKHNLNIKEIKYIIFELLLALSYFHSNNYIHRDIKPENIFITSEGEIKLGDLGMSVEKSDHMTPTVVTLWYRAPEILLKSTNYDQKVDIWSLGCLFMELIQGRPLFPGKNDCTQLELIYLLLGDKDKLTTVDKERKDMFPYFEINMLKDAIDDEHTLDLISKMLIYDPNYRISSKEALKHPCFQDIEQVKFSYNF
Sequence of L-lactate dehydrogenase (Plasmodium falciparum (isolate CDC / Honduras)) (Q27743 whole entry, looked up): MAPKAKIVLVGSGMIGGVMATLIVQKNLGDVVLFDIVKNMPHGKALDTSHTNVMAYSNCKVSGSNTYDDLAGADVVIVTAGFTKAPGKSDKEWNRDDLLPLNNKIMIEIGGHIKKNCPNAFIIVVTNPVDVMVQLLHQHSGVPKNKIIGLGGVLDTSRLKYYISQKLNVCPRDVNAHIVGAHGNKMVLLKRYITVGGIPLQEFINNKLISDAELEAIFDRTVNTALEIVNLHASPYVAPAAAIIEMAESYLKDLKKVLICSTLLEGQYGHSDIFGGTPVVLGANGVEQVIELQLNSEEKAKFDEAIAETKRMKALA
Sequence of Protein kinase 7 (PK7), Plasmodium falciparum 3D7 (PF3D7_0213400) (Q7YTF7 1-343): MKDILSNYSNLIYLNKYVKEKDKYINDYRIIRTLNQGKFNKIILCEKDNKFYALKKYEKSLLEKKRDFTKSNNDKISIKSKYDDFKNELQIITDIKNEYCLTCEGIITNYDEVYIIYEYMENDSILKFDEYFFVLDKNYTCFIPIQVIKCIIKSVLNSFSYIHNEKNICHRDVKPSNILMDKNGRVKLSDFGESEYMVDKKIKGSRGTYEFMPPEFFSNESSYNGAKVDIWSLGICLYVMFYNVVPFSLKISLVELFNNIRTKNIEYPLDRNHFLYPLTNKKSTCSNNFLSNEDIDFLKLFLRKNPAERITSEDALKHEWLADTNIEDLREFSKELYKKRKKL
Sequence of Calcium-dependent protein kinase 1 (Plasmodium falciparum (isolate 3D7)) (P62344 whole entry, looked up): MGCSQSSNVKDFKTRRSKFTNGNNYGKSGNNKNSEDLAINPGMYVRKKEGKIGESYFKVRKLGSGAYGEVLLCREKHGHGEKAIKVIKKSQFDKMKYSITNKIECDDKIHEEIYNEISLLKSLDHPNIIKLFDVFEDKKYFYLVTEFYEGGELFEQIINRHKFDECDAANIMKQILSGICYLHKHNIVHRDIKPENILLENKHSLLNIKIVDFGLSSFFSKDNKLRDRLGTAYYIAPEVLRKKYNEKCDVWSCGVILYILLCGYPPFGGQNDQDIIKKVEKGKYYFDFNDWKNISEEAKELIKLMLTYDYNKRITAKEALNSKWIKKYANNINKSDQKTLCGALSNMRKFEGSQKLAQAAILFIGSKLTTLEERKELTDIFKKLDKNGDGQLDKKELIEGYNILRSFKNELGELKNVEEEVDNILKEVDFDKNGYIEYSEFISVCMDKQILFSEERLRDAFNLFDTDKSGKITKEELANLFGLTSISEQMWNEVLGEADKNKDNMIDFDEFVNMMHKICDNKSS
Sequence of Calcium-dependent protein kinase 4 (Plasmodium falciparum (isolate 3D7)) (Q8IBS5 whole entry, looked up): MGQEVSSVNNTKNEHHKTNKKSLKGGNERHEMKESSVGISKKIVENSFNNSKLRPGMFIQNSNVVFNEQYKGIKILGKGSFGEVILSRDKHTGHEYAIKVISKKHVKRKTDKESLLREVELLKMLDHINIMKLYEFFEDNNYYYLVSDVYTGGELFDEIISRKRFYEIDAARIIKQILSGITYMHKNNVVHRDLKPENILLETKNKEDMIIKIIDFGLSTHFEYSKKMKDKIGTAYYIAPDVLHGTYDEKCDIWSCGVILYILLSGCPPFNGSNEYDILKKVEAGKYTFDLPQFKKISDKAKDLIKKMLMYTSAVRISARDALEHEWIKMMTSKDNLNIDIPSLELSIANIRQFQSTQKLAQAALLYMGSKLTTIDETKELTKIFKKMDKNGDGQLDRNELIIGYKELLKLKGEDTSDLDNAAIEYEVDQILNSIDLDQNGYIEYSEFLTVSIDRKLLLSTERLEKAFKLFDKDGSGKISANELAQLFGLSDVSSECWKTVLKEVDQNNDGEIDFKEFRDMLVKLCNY

As usually defined, the inhibition is the relative decrease from the control value, in per cent. As for `COc1ccccc1-c1csc(C(=O)NC2CCCCN(Cc3ccc(C(C)(C)C)cc3)C2)c1` (configuration not stated), the growth inhibition in test [1] is 8%; in test [4], 99% (active). Moreover, the inhibition in test [2] is 13%; in test [3], -5%. The outcome in test [5], in test [6], in test [7] and in test [8] was inactive.

Consider `CCN(CC)CCCC(C)Nc1ccnc2ccc(-c3ccccc3)cc12` (configuration not stated), for which the growth inhibition is 21% in test [1] and 98% (active) in test [4]. For the same compound, the inhibition in test [2] is 0%; in test [3], 2%. The result in test [5], in test [6], in test [7] and in test [8] was inactive.

For the compound `O=C(CCc1ccccc1)NC(c1ccc(Cl)cc1)c1ccc2cccnc2c1O` (configuration not stated), the growth inhibition in test [1] is 49%; in test [4] it was 95% (active). The inhibition was 59% (active) in test [2] and 2% in test [3]. Besides, the result in test [5], in test [6], in test [7] and in test [8] was inactive.

With `CNCc1ccc(-c2ccc3ccnc(N)c3c2)cc1`, the growth inhibition was 98% (active) in test [1] and 94% (active) in test [4]. Moreover, the inhibition in test [2] is 46%; in test [3] it was 5%. In addition, the outcome in test [5], in test [6], in test [7] and in test [8] was inactive.

With `CCNc1cc(C(=O)N[C@@H](Cc2ccccc2)[C@H](O)CNC2(CCC(C)C)CC2)cc(N2CCCCS2(=O)=O)c1`, the growth inhibition was 52% (active) in test [1] and 90% (active) in test [4]. Further, the values for the inhibition in test [2] and in test [3] were 6% and 2%, respectively. For the same compound, the result in test [5], in test [6], in test [7] and in test [8] was inactive.

As to `Cc1ccc(NC(=O)c2cnc(N3CCN(c4ccncc4)CC3)c(Cl)c2)cc1`, the values for the growth inhibition in test [1] and in test [4] were 24% and 94% (active), respectively. Besides, the inhibition is 25% in test [2] and 4% in test [3]. Moreover, the result in test [5], in test [6], in test [7] and in test [8] was inactive.

Turning to `COc1cc(Br)c(S(=O)(=O)n2cc(CN3CCC(N)CC3)c3cc(Cl)ccc32)cc1OC`, the growth inhibition in test [1] was 32%; in test [4] it was 99% (active). Further, the inhibition in test [2] is 27%; in test [3], -4%. Moreover, the outcome in test [5], in test [6], in test [7] and in test [8] was inactive.

As for `CCCCN1C(=O)[C@H]2CC(=O)CC(C3CCCCC3)[C@H]2C1=O` (some centres not stated), the growth inhibition in test [1] was 1%; in test [4] it was 97% (active). For the same compound, the values for the inhibition in test [2] and in test [3] were -1% and -5%, respectively. For the same compound, the outcome in test [5], in test [6], in test [7] and in test [8] was inactive.

`CC1CN(c2cc(=O)n(Cc3ccc(NC(=O)Nc4ccc(-c5ccccc5)cc4)cc3)cn2)CC(C)N1` (configuration not stated): the growth inhibition in test [1] was 20%; in test [4], 87% (active). For the same compound, the values for the inhibition in test [2] and in test [3] were 0% and -1%, respectively. Further, the outcome in test [5], in test [6], in test [7] and in test [8] was inactive.

As for `COc1ccc(-c2cccc(NC(=O)c3ccc(Cl)cc3)c2)cc1CNC(C)C`, the growth inhibition was 44% in test [1] and 101% (active) in test [4]. For the same compound, the values for the inhibition in test [2] and in test [3] were 53% (active) and -4%, respectively. For the same compound, the outcome in test [5], in test [6], in test [7] and in test [8] was inactive.

Consider `O=C(Nc1ccc(Cl)cc1)NC1CCN(CCCCCNC(=O)[C@@H]2C[C@H]2c2ccc(Cl)c(Cl)c2)CC1`, for which the growth inhibition in test [1] was 18%; in test [4], 102% (active). The inhibition was 51% (active) in test [2] and 4% in test [3]. In addition, the result in test [5], in test [6], in test [7] and in test [8] was inactive.

`Cc1cccc2[nH]c(-c3cccc(-c4ccc(NC(=O)c5cnc[nH]5)cc4)c3)nc12`: the growth inhibition in test [1] was 48%; in test [4], 101% (active). In addition, the inhibition in test [2] was 8%; in test [3], 3%. The outcome in test [5], in test [6], in test [7] and in test [8] was inactive.

As to `NS(=O)(=O)c1cncc(-c2ccc3nccc(-c4cn[nH]c4)c3n2)c1`, the growth inhibition in test [1] is 100% (active); in test [4], 99% (active). Further, the inhibition is 33% in test [2] and -2% in test [3]. The outcome in test [5], in test [6], in test [7] and in test [8] was inactive.

Regarding `CC(C)(C)[C@@H](Nc1ccc(C#N)c2ccccc12)C(=O)NC1(Cc2ccc(O)cc2)CCCC1`, the growth inhibition in test [1] is 74% (active); in test [4], 90% (active). For the same compound, the values for the inhibition in test [2] and in test [3] were 14% and 0%, respectively. Also, the result in test [5], in test [6], in test [7] and in test [8] was inactive.

Consider `CSc1ccc(CN2CCC(CNC(=O)c3cc(-c4ccccc4F)cs3)C2)cc1` (configuration not stated), for which the growth inhibition was 13% in test [1] and 90% (active) in test [4]. Further, the figures for the inhibition in test [2] and in test [3] were 32% and 2%, respectively. Also, the outcome in test [5], in test [6], in test [7] and in test [8] was inactive.

Turning to `COc1ccc(C2CC(=O)C3=C(C2)NC(C)=C(C(=O)OC2CCCC2)C3c2ccc(O)cc2)cc1OC` (configuration not stated), the growth inhibition in test [1] was 92% (active); in test [4], 97% (active). Also, the figures for the inhibition in test [2] and in test [3] were -9% and -7%, respectively. In addition, the result in test [5], in test [6], in test [7] and in test [8] was inactive.

Take `Cc1cccc2[nH]c(-c3ccc(-c4cccc(CNCCN(C)C)c4)cc3)nc12`: the growth inhibition in test [1] was 98% (active); in test [4], 102% (active). Besides, the inhibition in test [2] was 6%; in test [3], 0%. Moreover, the outcome in test [5], in test [6], in test [7] and in test [8] was inactive.

Consider `CC[C@H](C)CNC(=O)c1cccc(-c2cccc(CNCC3CNCCCO3)c2)n1` (some centres not stated), for which the growth inhibition in test [1] was 54% (active); in test [4], 91% (active). Besides, the inhibition in test [2] is 15%; in test [3] it was 1%. The outcome in test [5], in test [6], in test [7] and in test [8] was inactive.

As to `Cc1ccc(/C=C/C(=O)NCCCCCN2CCC(c3c[nH]c4ccccc34)CC2)cc1`, the growth inhibition in test [1] is 7%; in test [4], 86% (active). In addition, the inhibition in test [2] was 36%; in test [3], 0%. The outcome in test [5], in test [6], in test [7] and in test [8] was inactive.
